Potency and outcome data for 38 compounds are collected here from PubChem BioAssay (Tox21).

The structures appear in SMILES notation. Inconclusive results are not listed. Entries that show only a call come without a potency. Activity calls are given as the source filed them. Unless noted, the call rests on the fitted dose curve; in most records, active means well fitted cell-killing curve with a large enough effect in the repeat runs (not every such curve was filed as active); inconclusive means weak or mixed curves, or effect the other way; inactive means no such curve, though single readings can be large or run the other way.

Sequence of Vitamin D3 receptor (Homo sapiens) (P11473 whole entry, looked up): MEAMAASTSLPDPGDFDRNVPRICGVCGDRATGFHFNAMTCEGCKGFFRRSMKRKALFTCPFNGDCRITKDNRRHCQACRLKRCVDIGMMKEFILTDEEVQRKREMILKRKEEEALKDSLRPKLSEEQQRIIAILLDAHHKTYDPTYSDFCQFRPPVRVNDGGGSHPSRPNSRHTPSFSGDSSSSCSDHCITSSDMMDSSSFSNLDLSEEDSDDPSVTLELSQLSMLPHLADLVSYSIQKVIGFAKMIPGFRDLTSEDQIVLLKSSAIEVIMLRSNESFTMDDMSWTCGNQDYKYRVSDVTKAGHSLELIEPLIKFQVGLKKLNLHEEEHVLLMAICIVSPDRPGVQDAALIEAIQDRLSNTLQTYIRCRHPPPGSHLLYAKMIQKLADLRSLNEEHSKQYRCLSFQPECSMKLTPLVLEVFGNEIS

The target in the first test is Bile acid receptor (Homo sapiens) (UniProt Q96RI1). The experiment in a line: qHTS assay to identify small molecule agonists of the farnesoid-X-receptor (FXR) signaling pathway (AID 743220; active means well fitted activation curve with a large enough effect in the signal ratio in the repeat runs, not every such curve was filed as active; the % refers to the signal ratio). Conditions: HEK293T FXR-UAS-bla, beta-lactamase FRET ratio, 16 h; series mostly up to 62.6 µM. The method, boiled down: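 Beta-lactamase reporter under UAS control in GeneBLAzer FXR HEK 293T cells (5000/well) measured with LiveBLAzer FRET substrate after 2 h at room temperature. Compound exposure lasted 16 h at 37C.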
Sequence of Bile acid receptor (Homo sapiens) (Q96RI1 whole entry, looked up): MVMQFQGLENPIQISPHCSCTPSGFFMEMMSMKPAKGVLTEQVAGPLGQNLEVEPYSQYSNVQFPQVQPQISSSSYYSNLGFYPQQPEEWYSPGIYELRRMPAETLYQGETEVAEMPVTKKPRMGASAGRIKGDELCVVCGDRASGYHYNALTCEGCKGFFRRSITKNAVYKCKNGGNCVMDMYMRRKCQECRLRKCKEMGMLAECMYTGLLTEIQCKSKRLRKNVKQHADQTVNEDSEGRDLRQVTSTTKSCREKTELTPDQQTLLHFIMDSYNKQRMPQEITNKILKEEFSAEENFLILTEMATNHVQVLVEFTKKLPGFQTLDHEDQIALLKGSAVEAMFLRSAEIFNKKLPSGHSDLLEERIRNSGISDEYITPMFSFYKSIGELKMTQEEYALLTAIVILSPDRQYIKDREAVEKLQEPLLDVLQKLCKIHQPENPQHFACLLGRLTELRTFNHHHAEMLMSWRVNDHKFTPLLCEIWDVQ
For the compound `CN(C)CCOC1=Cc2ccccc2Sc2ccc(Cl)cc21`, the Potency result is “inactive”.

Turning to `O=C(N[C@@H](c1ccccc1)[C@@H]1CCCCN1)c1cccc(C(F)(F)F)c1Cl`, the Potency result was “inactive”.

Regarding `CC(=O)[C@H]1CC[C@H]2[C@@H]3C[C@H](C)C4=CC(=O)CC[C@]4(C)[C@H]3[C@@H](O)C[C@]12C`, the Potency result is “inactive”.

Consider `CC[C@H](NC(=O)c1cc(F)ccc1NS(=O)(=O)c1cccc2cccnc12)c1ccccc1`, for which the Potency entry is “inactive”.

In the case of `CC(C)(C)C(=O)C(Oc1ccc(Cl)cc1)n1ccnc1` (stereo not given), the Potency entry is “inactive”.

On to `C=CCOC(=O)/C=C\C(=O)OCC=C`, for which the Potency entry was “inactive”.

Take `COC(=O)c1cc(S(N)(=O)=O)ccc1OC`: the Potency result was “inactive”.

Consider `CC(CCO)CCc1ccccc1` (stereo not given), for which the Potency result is “inactive”.

For the compound `Cc1oncc1C(=O)Nc1ccc(C(F)(F)F)cc1`, the Potency entry was “inactive”.

Consider `CCCCC/C(=C\c1ccccc1)CO`, for which the Potency entry was “inactive”.

Tested on in another test: not listed separately
The experiment in a line: qHTS assay to identify small molecule antagonists of the farnesoid-X-receptor (FXR) signaling pathway - cell viability counter screen (AID 743221). Further: nearly all actives have a fitted effect of over 50% in size. Particulars: FXR-bla HEK293T viability, CellTiter-Glo luminescence, 16 h; series mostly up to 62.6 µM. The method, boiled down:
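After a 5 h settling period, FXR-bla HEK 293T cells receive compound and chenodeoxycholic acid (50 uM final) and incubate 16 h at 37 C; CellTiter-Glo luminescence, read after 30 min at room temperature, reports cell viability.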
As to `CC(COc1ccc(C(C)(C)C)cc1)OS(=O)OCCCl` (stereo not given), the Potency result is “inactive”.

With `Cc1ccc(Nc2nccc(N(C)c3ccc4c(C)n(C)nc4c3)n2)cc1S(N)(=O)=O`, the Potency result was “inactive”.

Turning to `CCOCCn1c(C2CCN(CCc3ccc(C(C)(C)C(=O)O)cc3)CC2)nc2ccccc21`, the Potency result is “inactive”.

In the case of `CCCC(=O)O[C@]1(C(=O)COC(=O)CC)CC[C@H]2[C@@H]3CCC4=CC(=O)CC[C@]4(C)[C@H]3[C@@H](O)C[C@@]21C`, the Potency result is “inactive”.

Consider `Oc1ccc(Nc2ccccc2)cc1`, for which the Potency result is “inactive”.

For the compound `O=C(O)c1ccccc1NCCc1ccccc1`, the Potency entry was “inactive”.

As for `CCC(C)(C)C1CCC(O)CC1` (stereo not given), the Potency result is “inactive”.

As to `O=C(N[C@@H](c1ccccc1)[C@@H]1CCCCN1)c1cccc(C(F)(F)F)c1Cl`, the Potency entry was “inactive”.

Regarding `CC(=O)[C@H]1CC[C@H]2[C@@H]3C[C@H](C)C4=CC(=O)CC[C@]4(C)[C@H]3[C@@H](O)C[C@]12C`, the Potency entry is “inactive”.

On to `Fc1ccccc1[C@@H](F)COC1CCC(Nc2ncnc3[nH]ncc23)CC1` (stereo not given in full), for which the Potency entry is “inactive”.

Consider `CCNC(=O)N1CCN(CCCC(c2ccc(F)cc2)c2ccc(F)cc2)CC1`, for which the Potency result was “inactive”.

Regarding `c1cc[c]([Bi]([c]2ccccc2)[c]2ccccc2)cc1`, the Potency result is “inactive”.

Take `CCOC(=O)N1CCC(n2c(=O)[nH]c3cc(Cl)ccc32)CC1`: the Potency result is “inactive”.

Turning to `CCn1cc(C(=O)O)c(=O)c2cc(F)c(N3CCNCC3)nc21`, the Potency entry is “inactive”.

In the case of `CC(=O)OCC(=O)[C@@]12OC(C)(C)O[C@@H]1C[C@H]1[C@@H]3C[C@H](F)C4=CC(=O)C=C[C@]4(C)[C@@]3(F)[C@@H](O)C[C@@]12C`, the Potency result is “inactive”.

`CN(C)C(=O)Nc1ccc(Oc2ccc(Cl)cc2)cc1`: the Potency entry is “inactive”.

Turning to `CC[C@H](NC(=O)c1cc(F)ccc1NS(=O)(=O)c1cccc2cccnc12)c1ccccc1`, the Potency result was “inactive”.

Turning to `Nc1ccc(Cl)cc1[N+](=O)[O-]`, the Potency entry is “inactive”.

In the case of `Brc1cc(-c2ccc(Br)c(Br)c2Br)cc(Br)c1Br`, the Potency result was “inactive”.

Consider `O=C(O)C(Cc1cc(I)c(O)c(I)c1)c1ccccc1` (stereo not given), for which the Potency result is “inactive”.

Take `CC(C)(C)C(=O)C(Oc1ccc(Cl)cc1)n1ccnc1` (stereo not given): the Potency entry is “inactive”.

As for `C=CCOC(=O)/C=C\C(=O)OCC=C`, the Potency result was “inactive”.

As to `NC(=O)N(O)[C@@H]1C=C[C@H](Oc2cccc(Oc3ccc(F)cc3)c2)C1`, the Potency result was “inactive”.

In the case of `CCC(C(=O)OCCN(CC)CC)c1ccccc1` (stereo not given), the Potency entry was “inactive”.

For `COC(=O)c1cc(S(N)(=O)=O)ccc1OC`, the Potency result is “inactive”.

For `COc1ccc(CCC(=O)c2c(O)cc(O[C@@H]3O[C@H](CO)[C@@H](O)[C@H](O)[C@H]3O[C@@H]3O[C@@H](C)[C@H](O)[C@@H](O)[C@H]3O)cc2O)cc1O`, the Potency result is “inactive”.

For the compound `O=C(O)Cc1ccc(-c2ccccc2)cc1`, the Potency result was “inactive”.

For the compound `CCCCN(CCCC)C(=S)SSC(=S)N(CCCC)CCCC`, the Potency entry is “inactive”.

For `CC(CCO)CCc1ccccc1` (stereo not given), the Potency result was “inactive”.

As for `COC(=O)c1cc(Cl)ccc1NS(=O)(=O)C(F)(F)F`, the Potency entry is “inactive”.

On to `O=C(C(=O)c1ccccc1)c1ccccc1`, for which the Potency entry was “inactive”.

On to `Cc1oncc1C(=O)Nc1ccc(C(F)(F)F)cc1`, for which the Potency entry was “inactive”.

With `C[Si]1(C)O[Si](C)(C)O[Si](C)(C)O1`, the Potency result is “inactive”.

Take `CCCCC/C(=C\c1ccccc1)CO`: the Potency result was “inactive”.

Turning to `N#C/C(=C1\SCC(c2ccccc2Cl)S1)n1ccnc1` (stereo not given), the Potency entry was “inactive”.

The next test has as its target Vitamin D3 receptor (Homo sapiens) (UniProt P11473). The experiment in a line: qHTS assay to identify small molecule agonists of the vitamin D receptor (VDR) signaling pathway (AID 743222; calls by dose curve). Particulars: HEK293T VDR-UAS-bla, beta-lactamase FRET ratio, 16 h; series mostly up to 63.5 µM. The method, boiled down: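 VDR-bla cells were plated 4 h at 37C/5% CO2, then exposed to compounds in DMSO for 16 h. After LiveBLAzer B/G FRET substrate addition and 2 h at room temperature, beta-lactamase reporter fluorescence was read.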
As to `Cc1ccc(Nc2nccc(N(C)c3ccc4c(C)n(C)nc4c3)n2)cc1S(N)(=O)=O`, the result was inactive.

As to `CN(C)CCOC1=Cc2ccccc2Sc2ccc(Cl)cc21`, the outcome was inactive.

Consider `CCOCCn1c(C2CCN(CCc3ccc(C(C)(C)C(=O)O)cc3)CC2)nc2ccccc21`, for which the result was inactive.

On to `CCCC(=O)O[C@]1(C(=O)COC(=O)CC)CC[C@H]2[C@@H]3CCC4=CC(=O)CC[C@]4(C)[C@H]3[C@@H](O)C[C@@]21C`, for which the outcome was inactive.

Turning to `Oc1ccc(Nc2ccccc2)cc1`, the outcome was inactive.

With `CCC(C)(C)C1CCC(O)CC1` (stereo not given), the outcome was inactive.

As to `COC(=O)CC(=O)C(C)(C)C`, the result was inactive.

Take `CC(=O)[C@H]1CC[C@H]2[C@@H]3C[C@H](C)C4=CC(=O)CC[C@]4(C)[C@H]3[C@@H](O)C[C@]12C`: the outcome was inactive.

`Fc1ccccc1[C@@H](F)COC1CCC(Nc2ncnc3[nH]ncc23)CC1` (stereo not given in full): the result was inactive.

With `COCc1c(C(C)C)nc(C(C)C)c(/C=C/[C@@H](O)C[C@@H](O)CC(=O)O)c1-c1ccc(F)cc1`, the result was inactive.

For `c1cc[c]([Bi]([c]2ccccc2)[c]2ccccc2)cc1`, the result was inactive.

Turning to `CCn1cc(C(=O)O)c(=O)c2cc(F)c(N3CCNCC3)nc21`, the result was inactive.

For the compound `CC(=O)OCC(=O)[C@@]12OC(C)(C)O[C@@H]1C[C@H]1[C@@H]3C[C@H](F)C4=CC(=O)C=C[C@]4(C)[C@@]3(F)[C@@H](O)C[C@@]12C`, the result was inactive.

On to `CN(C)C(=O)Nc1ccc(Oc2ccc(Cl)cc2)cc1`, for which the outcome was inactive.

With `Nc1ccc(Cl)cc1[N+](=O)[O-]`, the result was inactive.

Turning to `Brc1cc(-c2ccc(Br)c(Br)c2Br)cc(Br)c1Br`, the outcome was inactive.

As for `C=CCOC(=O)/C=C\C(=O)OCC=C`, the outcome was inactive.

As for `CCC(C(=O)OCCN(CC)CC)c1ccccc1` (stereo not given), the result was inactive.

For the compound `COC(=O)c1cc(S(N)(=O)=O)ccc1OC`, the result was inactive.

With `COc1ccc(CCC(=O)c2c(O)cc(O[C@@H]3O[C@H](CO)[C@@H](O)[C@H](O)[C@H]3O[C@@H]3O[C@@H](C)[C@H](O)[C@@H](O)[C@H]3O)cc2O)cc1O`, the outcome was inactive.

Regarding `O=C(O)Cc1ccc(-c2ccccc2)cc1`, the outcome was inactive.

With `CC(CCO)CCc1ccccc1` (stereo not given), the outcome was inactive.

For `O=C(C(=O)c1ccccc1)c1ccccc1`, the result was inactive.

In the case of `C[Si]1(C)O[Si](C)(C)O[Si](C)(C)O1`, the outcome was inactive.

On to `CCCCC/C(=C\c1ccccc1)CO`, for which the outcome was inactive.
